# Among all 48,000 compounds or so, about 13,000 (27%) showed an effect of 50% or more. Some of the results follow.
# Test system: Wolbachia pipientis
# Test: Anti-Wolbachia Cell-Based Screen
# Assay type: functional
# Parameters: scale not given: in the data most compounds retested in dose-response had high values
# Details: 5 µM
row,SMILES,Percent Effect
1,CN1CCO[C@@H]2CN(C(=O)NCc3ccccc3)CC[C@@H]2C1.O=C(O)C(F)(F)F,100.3%
2,Cc1cc(C)cc(-c2ccc(CC3(C(=O)O)CCOCC3)cc2)c1,0.9737%
3,CCCc1noc(CN2CCCC2c2ccsc2)n1 (configuration not stated),1.014%
4,CC[C@@]1(O)CCN(CCCOc2ccc(C(N)=O)cc2)C[C@H]1O,95.4%
5,CN(Cc1ccco1)[C@@H]1CN(CC2CCOCC2)C[C@@H]2CCCO[C@@H]21.O=C(O)C(F)(F)F.O=C(O)C(F)(F)F,2.943%
6,CN(C)CC1CN(c2cnc3ccccc3n2)CCO1 (configuration not stated),11.03%
7,CCOCCCNC(=O)CCSCc1csc(C)n1,4.852%
8,CC(O)CN1CCc2[nH]nc(C(c3ccccc3)c3ccccc3)c2C1 (configuration not stated),0.8234%
9,COCCN1CCOCC12CCN(C(=O)Cc1cccs1)CC2.O=C(O)C(F)(F)F,7.053%
10,CCc1c(C(=O)O)nnn1-c1cc(C)ccc1C,72.77%
11,CC(C)NC(=O)N1CCC2(COCc3cnc(-c4ccccc4)nc32)C1 (configuration not stated),-4.544%
12,CC(NCCn1c(=O)oc2ccccc21)c1ccccn1 (configuration not stated),-1.92%
13,Cc1ccccc1-c1cc(C(=O)NCCN2CCCS2(=O)=O)[nH]n1,-0.2577%
14,Cc1ccc(-c2cn[nH]c2C2CCCN(c3cc(N)ncn3)C2)cc1 (configuration not stated),-31.64%
15,CC(=O)Nc1ccc(Oc2cccc(CN3CCCC3)c2)cc1,-8.686%
16,O=C(NCC(O)c1ccoc1)Nc1cccs1 (configuration not stated),112.3%
17,COCCN(C)C[C@@H]1CN(C(=O)c2ccc3c(c2)OCO3)C[C@@H]1CO,100.3%
18,CCC(CNC(=O)c1ccc(=O)[nH]n1)N1CCc2ccccc2C1 (configuration not stated),-13.41%
19,CCC[C@H]1CN(Cc2cscn2)C[C@@H]1NC(=O)C1(COC)CCC1,6.083%
20,Cc1noc(C(C)Nc2ccc3oc(C(C)C)nc3c2)n1 (configuration not stated),8.094%
21,O=C(c1ccc[nH]1)N1CCc2nnc(Cn3cccc3)n2CC1,104.6%
22,CCc1ccsc1C(=O)NC(C#N)CC(C)C (configuration not stated),102.3%
23,O=C(c1cnc(-c2cnccn2)s1)N1CCCC1Cn1cccn1 (configuration not stated),93.62%
24,Cc1nc(C)n(CC2CCCN2Cc2nc3ccccc3nc2C)n1 (configuration not stated),-1.93%
25,c1cn(CCc2c[nH]cn2)c(-c2cc(CN3CCCC3)cs2)n1,-0.5916%
26,CN1CC2(CCN(CCOCCO)CC2)CC(c2ccccc2)C1=O (configuration not stated),-8.792%

row,SMILES,Percent Effect
1,O=C1NCCN1C1CCN(CCc2cccs2)CC1,3.932%
2,Cc1oc(-c2ccco2)nc1CC(=O)N1CCC(C(O)C(F)(F)F)CC1 (configuration not stated),3.492%
3,Cc1cnn(CC2CN(Cc3cccc(OCC(N)=O)c3)CCO2)c1 (configuration not stated),-6.391%
4,CCN(CC)c1ncccc1CNC(=O)c1cnn(CC)c1,-6.3%
5,CCCC(C(=O)NC1CCN(S(C)(=O)=O)CC1)n1cccc1 (configuration not stated),-3.816%
6,O=C(c1ccsc1)N1CCC(c2nnc(C3CC3)o2)CC1,116.7%
7,COc1ccc(F)cc1C(=O)N1CCC2(CCC(=O)N(C(C)C)C2)CC1,-13.7%
8,O=C(O)C(F)(F)F.O=C(O)C(F)(F)F.O=C(O)C(F)(F)F.c1cncc(C[C@H]2[C@H](N3CCOCC3)CCN2Cc2cccs2)c1,-5.101%
9,Cc1nc(CN(C)S(=O)(=O)c2ccccc2Br)no1,4.725%
10,CN(C)C(CNS(=O)(=O)c1ccc(F)cc1F)c1cccn1C (configuration not stated),-13.11%
11,Cc1noc(C)c1CN1C[C@@H](C(=O)O)[C@H](C(C)C)C1,-19.42%
12,CN(C)c1cccc(C(=O)N2CCc3ccc(=O)[nH]c3CC2)c1,-3.419%
13,CC(=O)N1CCCC2(C1)CN(c1nncs1)CCO2.O=C(O)C(F)(F)F (configuration not stated),117%
14,Cc1nnc(CCNC(=O)Nc2ccc(S(C)(=O)=O)cc2)[nH]1,-1.089%
15,O=C(C1CC1)N1CCN(Cc2coc(-c3ccc(Cl)cc3)n2)CC1,3.08%
16,COc1cccc(CCC2CCCN(C(=O)c3cnccn3)C2)c1 (configuration not stated),-42.01%
17,Cc1ccc(C)c(CS(=O)(=O)CC(=O)NC(C)c2ccc(F)cc2F)c1 (configuration not stated),34.69%
18,CCOCC(O)CN1CCN(C(=O)c2cc(Cl)ccc2F)CC1 (configuration not stated),107.8%
19,CC(C)(C)Nc1c(C2CCCN(C(=O)C3CC3)C2)nc2ccccn12.Cl (configuration not stated),97.63%
20,O=c1c(-c2ccnc(NC3CCOCC3)n2)cnc2sc(Cl)cn12,-8.128%
21,CCc1nccn1C1CCCN(C(=O)CCc2nccs2)C1 (configuration not stated),3.707%
22,O=C(O)c1cccc(CC2CCN(c3ncc(F)cn3)CC2)c1,5.737%
23,CS(=O)(=O)N(Cc1ccon1)c1ccc(F)cc1,-1.74%
24,C=C(C)COc1cccc(CNCCc2nc(N)cc(O)n2)c1,6.733%
25,CC(=O)N1CCC2(CC1)C(=O)N(c1ccc(C)nc1)CCN2CC(C)C,-6.199%
26,CNC(=O)C1CCCCN1C(=O)c1csc(-c2ccccc2)n1 (configuration not stated),-0.9781%

row,SMILES,Percent Effect
1,Cc1ccc(NC2CCN(C(=O)c3cc(C(N)=O)cs3)CC2)nn1,7.568%
2,CC(C)c1cc(C(=O)N2CCCC2c2nc(-c3ccccc3)no2)[nH]n1 (configuration not stated),-1.356%
3,CCc1cccc(OCCn2cccc(C#N)c2=O)c1,-12.24%
4,Cn1c2c(c(=O)n1C)CN(C(=O)c1ccncc1F)CCC2,104.3%
5,CC(C)N(C)S(=O)(=O)c1ccc2c(c1)CCN(C(=O)c1ccccn1)C2,85.52%
6,OC(CNc1cncc(OCc2ccccc2)n1)c1ccco1 (configuration not stated),3.469%
7,CC(C)c1nccn1CCCNC(=O)c1ccc(N(C)C)nc1,-4.813%
8,CC(C(=O)N(C)Cc1ccco1)n1cncn1 (configuration not stated),14.16%
9,COCC(O)CN(C)c1ccnc2cc(F)ccc12 (configuration not stated),83.56%
10,CC(C)=CCC1(C(=O)O)CCCN(c2cc(N)ncn2)C1 (configuration not stated),-4.514%
11,Cc1nn(C)c(C)c1C1COCCN1c1ncnc2sccc12 (configuration not stated),-13.78%
12,CN1CCC/C1=N\S(=O)(=O)c1ccc(NC(=O)c2ccc(Cl)s2)cc1,40.68%
13,CC(=O)Nc1ccc(CCC2(NC(=O)C3CC3)CCCCC2)cn1,53.79%
14,CCc1cc(NC(CCO)c2ccc(OC)cc2)n2nccc2n1 (configuration not stated),6.902%
15,CSCC(=O)N(Cc1ccccn1)Cc1ccccc1C,-1.935%
16,CC(=O)N(Cc1noc(C2CC2)n1)C1CCN(CC2CCOCC2)C1 (configuration not stated),115.6%
17,CCc1noc(CN(CC)C(=O)c2ccc3ncsc3c2)n1,-4.547%
18,Cc1ccc(NC2CCN(C(=O)COCC(F)(F)F)CC2)nn1,-5.027%
19,CCC(C(=O)NCc1ccncc1)N(c1ccc(F)cc1)S(C)(=O)=O (configuration not stated),-11.09%
20,O=C1N(Cc2ccccc2)C[C@H]2CN(Cc3ccccc3Cl)CCN12,-1.651%
21,CN1CCN(C2CCN(Cc3nnc(C(C)(C)C)o3)CC2)C1=O,116.2%
22,Cc1ccc(CN(C)C(=O)c2cc3c(c(S(N)(=O)=O)c2)CCC3)o1,-13.85%
23,COC(=O)CN(Cc1ccccc1C)C(=O)C1CCC1,9.342%
24,Fc1cccc(OC2CCN(CCn3cc4ccccc4n3)CC2)c1,89.5%
25,COCCN(Cc1ccoc1)C(=O)c1ccccc1Cl,-4.504%
26,CCCS(=O)(=O)NCC1OCCc2cn(CC3CCOCC3)nc21 (configuration not stated),-15.6%

row,SMILES,Percent Effect
1,CCOC1CCCN(C(=O)c2[nH]nc(C3CC3)c2Br)C1 (configuration not stated),12.02%
2,Cc1cc(C(=O)N2CCCC(n3cncn3)C2)on1 (configuration not stated),105.4%
3,Cc1cccc(NC(=O)N2Cc3c(CN(C)C)nn(C)c3C2)c1,-10.1%
4,N#Cc1cccc(S(=O)(=O)N2CCCCC2CCN2CCCC2)c1 (configuration not stated),93.73%
5,Cc1noc2ncc(C(=O)N3CCCC3c3cnn(C)c3)cc12 (configuration not stated),9.393%
6,CN(Cc1ccc2c(c1)OCO2)C(=O)c1ccn(C)c(=O)c1,11.43%
7,Cc1csc(CCCNC(=O)NC2CC(=O)N(C(C)(C)C)C2)n1 (configuration not stated),79.6%
8,CCC(C)N(Cc1sccc1C)C(=O)c1ccc(S(C)(=O)=O)cc1 (configuration not stated),114.6%
9,CC(C)c1nc(CSc2nnc(Cn3cncn3)o2)cs1,-8.133%
10,CC(C)c1nc(C2CCCN(c3ncccn3)C2)no1 (configuration not stated),10.51%
11,CN(C(=O)CCc1ccncc1)C1CCCN(CCc2ccccc2)C1 (configuration not stated),-4.229%
12,O=C(CCCNC(=O)C1CC1)Nc1cnn(-c2ccccc2Cl)c1,2.837%
13,Cc1nnc2n1CCN(C(=O)CN1C(=O)CCCc3ccccc31)C2,-14.77%
14,CC(C)C(C)N(C(=O)c1cc2c([nH]c1=O)CCCC2=O)C1CC1 (configuration not stated),-5.669%
15,CCc1cc2cc(OC)c(OC)cc2nc1SCCN1CCCCC1.Cl,130.7%
16,COC(=O)CC1c2cccnc2C(=O)N1Cc1ccccc1 (configuration not stated),107.1%
17,CCCC(O)CN1CCC(=O)N(CC2CC2)Cc2cc3c(cc21)OCO3 (configuration not stated),71.64%
18,O=C(c1ccc(Cl)cc1)N1CCC(N2CCOC2=O)CC1,107.7%
19,Cc1ccc(NC(=O)CNC(C)CN2CCOCC2)c(F)c1 (configuration not stated),11.35%
20,O=C(C1CCOCC1)N1CCc2ncnc(-c3ccccc3)c2CC1,-2.988%
21,CN(Cc1cncnc1)[C@H]1CN(C(=O)c2ccc[nH]2)[C@@H]2CCCO[C@@H]21,103.1%
22,NS(=O)(=O)CCNC(=O)c1cc(Br)c2c(c1)OCCO2,3.55%
23,Cl.Cl.O[C@@H]1C[C@@](CNCc2ccc(F)cc2)(COc2cccnc2)C[C@@H]1O,-10.51%
24,CCn1cc(CN2CCc3nc(N4CCOCC4)nc(O)c3CC2)cn1,-4.464%
